# From PubChem BioAssay AID588453 (National Center for Advancing Translational Sciences (NCATS), 2011)
# The whole screen tested about 390,000 compounds, of which about 4,000 (1%) were called active. Another 4% or so got no clear call; they are omitted. Calls follow the shape of the dose curve; as a rule, active = well fitted inhibition curve with a large enough effect; inconclusive = small, poorly fitted or top-dose-only effect; inactive = no such curve, though single readings can be large or run the other way. This excerpt belongs to a sample that is enriched for actives.
# Target: Thioredoxin reductase 1, cytoplasmic (Rattus norvegicus) (UniProt O89049)
# Test: qHTS Assay for Inhibitors of Mammalian Selenoprotein Thioredoxin Reductase 1 (TrxR1): qHTS; also: nearly all actives have a fitted effect of over 65% in size
# Conditions: recombinant rTrxR1, NADPH fluorescence consumption, selenite substrate; series mostly up to 114 µM; activity change, negative = inhibition: at the top concentration
# Summary of the method: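 Rat TrxR1 (90 nM in the dispensed reagent) was pre-reduced with 400 uM NADPH for 5 min at room temperature, then incubated with compound for 15 min. After 400 uM selenite was added, NADPH fluorescence (Ex 340/Em 450 nm) was followed for 8 min.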
# % is scaled to controls: 0 for no effect and ±100 for the full control effect; potency is read from the fitted curve at half-maximal effect.
# Thioredoxin reductase 1, cytoplasmic (Rattus norvegicus), sequence (O89049 whole entry, looked up): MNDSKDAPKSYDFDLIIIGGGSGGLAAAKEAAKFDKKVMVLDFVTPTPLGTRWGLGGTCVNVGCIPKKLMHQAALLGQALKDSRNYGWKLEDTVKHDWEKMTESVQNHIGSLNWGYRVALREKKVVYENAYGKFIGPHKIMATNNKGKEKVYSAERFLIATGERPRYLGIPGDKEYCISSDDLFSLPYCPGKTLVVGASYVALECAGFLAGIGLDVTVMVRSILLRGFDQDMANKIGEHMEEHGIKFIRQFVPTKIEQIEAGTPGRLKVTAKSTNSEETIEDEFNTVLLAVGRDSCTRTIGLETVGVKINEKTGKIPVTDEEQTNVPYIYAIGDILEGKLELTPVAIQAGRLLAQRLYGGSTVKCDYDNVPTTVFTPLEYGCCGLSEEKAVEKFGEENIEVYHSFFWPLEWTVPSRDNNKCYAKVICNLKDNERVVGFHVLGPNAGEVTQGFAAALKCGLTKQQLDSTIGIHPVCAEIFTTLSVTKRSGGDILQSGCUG
SMILES,"activity change, negative = inhibition",Potency
CCOc1ccc(C2C(=O)N(C3CCCCC3)CC(=O)N2CCC2=CCCCC2)cc1OC (configuration not stated),-0.311% [at 57.1 µM] (inactive),–
COc1ccc(-c2nc3scc(CCNS(=O)(=O)c4cc(F)ccc4OC)n3n2)cc1OC,12.3% [at 57.1 µM] (inactive),–
O=C(NC(Cc1ccccc1)C(=O)O)/C(=C\c1ccccc1)NC(=O)c1ccco1 (configuration not stated),12.3% [at 57.1 µM] (inactive),–
COc1cc(C(=O)N(Cc2ccc(C(C)C)cc2)C2CCS(=O)(=O)C2)cc(OC)c1OC (configuration not stated),1.01% (inactive),–
COc1ccc(-c2nc(=N)sn2-c2ccccc2)cc1,-21.3% (inactive),–
O=C(CN1CCN(S(=O)(=O)c2cc(Cl)ccc2Cl)CC1)c1ccc(O)c(O)c1,–,44.7 µM (active)
COC1=CC(=O)OC(c2ccc(OC)cc2)C1 (configuration not stated),9.46% (inactive),–
CCOC(=O)c1nnn(CC(=O)NC(=O)Nc2ccccc2F)c1C(=O)OCC,-3.22% (inactive),–
COC(=O)c1ccccc1NC(=S)NC(=O)c1ccccc1F,–,25.1 µM (active)
CCc1ccc(S(=O)(=O)Nc2ccc(C)c(NS(C)(=O)=O)c2)cc1,3.53% (inactive),–
NC(=O)c1ccsc1NC(=O)c1ccco1,–,56.2 µM (active)
CCOC(=O)CSc1nnc(CNC(=O)c2ccco2)n1-c1ccc(F)cc1,-12.3% (inactive),–
CCOC(=O)CSc1nnc(-c2ccco2)n1C,–,22.4 µM (active)
COc1ccccc1/C=C/C(=O)OCC(=O)NC1CCCCCC1,2.32% (inactive),–
O=C(Cn1cc(SCc2cccc(Cl)c2)c2ccccc21)N1CCCCC1,17% (inactive),–
O=C(Nc1cccc(Cl)c1)c1csnn1,12% (inactive),–
Cc1cc[n+](C2CCCCC2)cc1,16.9% (inactive),–
CO[C@H]1O[C@@H]2O[C@@]3(C)CC[C@@H]4[C@@H](C)CC[C@@H]([C@H]1C)[C@@]24OO3,-2.35% (inactive),–
COc1ccc(CCNC(=O)CCCn2c(=O)c3ccccc3n(Cc3ccc(F)cc3Cl)c2=O)cc1OC,–,inactive
O=C(CCS(=O)(=O)c1cc(Br)cc2c1N(C(=O)C1CC1)CC2)Nc1ccc(C(F)(F)F)cc1,13.6% (inactive),–
CCc1nn(CC(=O)Nc2cc(C)cc(C)c2)c(=O)c2cc3sccc3n12,11.6% (inactive),–
CCOc1ccccc1CNC(=O)c1cnc2c(-c3ccc(OCC)c(OCC)c3)c(C)nn2c1C,19.7% [at 57.1 µM] (inactive),–
CN(C(=N)N)c1ccc(/C=C2\C=Cc3ccccc32)cc1,-2.12% (inactive),–
C=CCn1c(=S)[nH]c2scc(-c3ccco3)c2c1=O,–,39.8 µM (active)
CCOc1n[nH]c(-c2ccccc2)n1,-18.3% (inactive),–
O=[N+]([O-])c1ccc(/C=C/c2ccc3cccnc3c2)cc1,5.43% (inactive),–
Cc1cccc(CN2Cc3cccc4c3[C@H](C=CC4)CC2=S)c1,-7.23% (inactive),–
